Test results taken from PubChem BioAssay.

Assay: adipocyte viability effects, profiling panel, cell-based, 3T3-L1 adipocytes, calcein-AM fluorescence, 48 h, basal (AID 1163)
Details: 3T3-L1 adipocytes viability, higher = more signal
Further: test concentration not given here.

**Q.** Which z-score does the source give for `C=CCNC(=O)[C@@H]1[C@H]2C(=O)O[C@H](c3ccccc3)[C@H](c3ccccc3)N2[C@H](c2ccc(O)cc2)[C@@]12C(=O)Nc1ccc(C#CC3=CCCCC3)cc12` here?
**A.** The z-score was 0.266.

**Q.** With `COCCOC(=O)N1C(=O)[C@@]2(c3cc(C#CCCO)ccc31)[C@H](C(=O)N1CCN(c3ncccn3)CC1)[C@H]1C(=O)O[C@H](c3ccccc3)[C@H](c3ccccc3)N1[C@@H]2c1ccc(OCCO)cc1` as the compound, how does the z-score read?
**A.** The z-score was 0.474.

**Q.** With `O=C1N(Cc2ccccc2)Cc2ccccc2C[C@@]12COC(c1ccc(OCCCO)cc1)=N2` as the compound, how does the z-score read?
**A.** Its z-score is 1.06.

**Q.** With `[N-]=[N+]=NCc1ccccc1[C@H]1OC(c2ccc(OCCCO)cc2)=N[C@@]1(Cc1ccccc1N=[N+]=[N-])C(=O)N1CCOCC1` as the compound, how does the z-score read?
**A.** Its z-score is -0.182.

**Q.** With `CO[C@H]1O[C@H](CO)[C@@H](OC(=O)Nc2cccc(F)c2)[C@H](OC(=O)Nc2ccc3c(c2)OCO3)[C@@H]1OC(=O)Nc1ccc2c(c1)OCO2` as the compound, how does the z-score read?
**A.** Its z-score is 0.726.

**Q.** Which z-score does the source give for `[N-]=[N+]=Nc1ccccc1C[C@@]1(C(=O)NCc2ccccc2)N=C(c2ccc(OCCCO)cc2)O[C@@H]1c1ccccc1` here?
**A.** Its z-score is 0.902.

**Q.** With `C=C[C@H](C)[C@@H](OC(=O)Nc1ccc(SC)cc1)c1ccc(OCCO)cc1` as the compound, how does the z-score read?
**A.** Its z-score is -0.0489.

**Q.** With `COc1ccc(C#Cc2ccc3c(c2)[C@]2(C(=O)N3)[C@H](c3ccccc3OCCO)N3[C@H](c4ccccc4)[C@H](c4ccccc4)OC(=O)[C@H]3[C@@H]2C(=O)NC[C@H](O)c2ccccc2)cc1` as the compound, how does the z-score read?
**A.** Its z-score is 0.449.

Assay: HepG2 cell viability effects, profiling panel, calcein-AM fluorescence, 48 h, basal (AID 1164)
Details: higher = more signal

**Q.** Which z-score does the source give for `COCCOC(=O)N1C(=O)[C@@]2(c3cc(C#CCC(C(=O)OC)C(=O)OC)ccc31)[C@H](c1ccc(O)cc1)N1[C@H](c3ccccc3)[C@H](c3ccccc3)OC(=O)[C@H]1[C@@H]2C(=O)N1CCc2cc(OC)c(OC)cc2C1` here?
**A.** The z-score was 0.806.

**Q.** For `C[C@]1(C(=O)O)c2ccccc2C(=O)N(Cc2cc(C(F)(F)F)cc(C(F)(F)F)c2)[C@H]1c1ccc(CO)cc1`, which z-score is on record?
**A.** The z-score was -0.164.

**Q.** With `O=C(N1CCOCC1)[C@]1(CCS(=O)(=O)c2ccccc2)N=C(c2ccc(OCCCO)cc2)O[C@@H]1c1ccccc1` as the compound, how does the z-score read?
**A.** Its z-score is 0.176.

**Q.** Which z-score does the source give for `CC1(C)OB(/C=C\CC(OC(=O)c2ccncc2)c2ccccc2)OC1(C)C` (stereo not drawn) here?
**A.** The z-score was -0.691.

**Q.** For `COC(=O)[C@]1(Cc2ccccc2CN=[N+]=[N-])N=C(c2ccc(OCCCO)cc2)O[C@@H]1c1ccccc1N=[N+]=[N-]`, which z-score is on record?
**A.** The z-score was -5.51.

**Q.** Which z-score does the source give for `CC(C)(C)OC(=O)CC[C@@]1(C(=O)N2CCOCC2)N=C(c2ccc(OCCCO)cc2)O[C@@H]1c1ccccc1CN=[N+]=[N-]` here?
**A.** Its z-score is -0.261.

**Q.** With `COC(=O)[C@@]1(Cc2ccccc2)[C@H]2c3cc(C(=O)N(C)C)n(Cc4ccc(Cl)c(C(F)(F)F)c4)c3C[C@H]2CN1C(=O)c1ccccc1` as the compound, how does the z-score read?
**A.** Its z-score is -2.06.

**Q.** Which z-score does the source give for `CN1C(=O)C2C(C1=O)C1C=C(CCCO)C2C(C2CC2)N1C` (stereo not drawn) here?
**A.** The z-score was 0.019.

**Q.** With `CO[C@H]1O[C@H](CO)[C@@H](OC(=O)CCc2ccccc2)[C@@H]2OC(=O)[C@@H](Cc3ccc4ccccc4c3)C/C=C/C[C@H](Cc3ccc4ccccc4c3)C(=O)O[C@@H]12` as the compound, how does the z-score read?
**A.** The z-score was 1.27.

**Q.** With `C=C(C(=O)CC[C@@H](OC(=O)c1ccccc1-c1ccccc1C(=O)O)c1ccc(OCCO)cc1)C(C)C` as the compound, how does the z-score read?
**A.** The z-score was 0.654.

**Q.** With `[N-]=[N+]=NCc1ccccc1[C@H]1OC(c2ccc(OCCCO)cc2)=N[C@@]1(Cc1ccccc1N=[N+]=[N-])C(=O)O` as the compound, how does the z-score read?
**A.** Its z-score is 0.312.

**Q.** Which z-score does the source give for `C=CCN1C(=O)[C@]2(O[C@H](CCO)[C@@H]([Si](C)(C)c3ccc(OC)cc3)[C@@H]2C)c2cc(N3C(=O)c4ccccc4Oc4ccccc43)ccc21` here?
**A.** The z-score was -4.64.

**Q.** Which z-score does the source give for `CCOC(=O)C[C@H]1[C@H](OC(=O)c2ccc(-c3ccccc3)cc2)[C@@H](NC(=O)C2CCCCC2)c2cc(OCCCO)ccc2N1C(=O)Cc1ccc(OC)cc1` here?
**A.** The z-score was -0.216.

**Q.** Which z-score does the source give for `C=CCNC(=O)[C@@H]1[C@H]2C(=O)O[C@H](c3ccccc3)[C@H](c3ccccc3)N2[C@H](c2ccc(OCCO)cc2)[C@@]12C(=O)Nc1ccc(C#CCNC(N)=O)cc12` here?
**A.** Its z-score is -0.397.

**Q.** Which z-score does the source give for `CC(C)Cc1ccc(CN2CC[C@@H](NC(=O)c3ccccc3)C2)cc1` here?
**A.** Its z-score is -0.179.

**Q.** For `CC(=O)NCCCC[C@@H]1NC(=O)[C@H]2C[C@@H](C(=O)NCCCCCN)[C@@H](c3ccc(O)cc3)N2C1=O`, which z-score is on record?
**A.** The z-score was -0.926.

**Q.** With `CCCNC(=O)[C@@]1(Sc2ccc(C)cc2)CC(=O)N(Cc2cc(C(F)(F)F)cc(C(F)(F)F)c2)[C@@H]1c1ccc(CO)cc1` as the compound, how does the z-score read?
**A.** Its z-score is -0.609.

**Q.** With `Cc1ccc(S[C@]2(C(=O)NCc3ccccc3)CC(=O)N(Cc3ccccc3C(F)(F)F)[C@@H]2c2ccc(CO)cc2I)cc1` as the compound, how does the z-score read?
**A.** Its z-score is 0.024.

**Q.** For `CCc1cccc(NC(=O)O[C@H]2[C@H](OC(=O)Nc3ccccc3-c3ccccc3)[C@H](OC(=O)Nc3ccccc3-c3ccccc3)[C@@H](OC)O[C@@H]2CO)c1`, which z-score is on record?
**A.** The z-score was -1.7.

**Q.** With `Cc1ccc(S[C@]2(C(=O)NCC(C)C)CC(=O)N(C(C)C)[C@@H]2c2ccc(CO)cc2I)cc1` as the compound, how does the z-score read?
**A.** The z-score was 0.867.

**Q.** Which z-score does the source give for `COC(=O)C(CC#Cc1ccc2c(c1)[C@]1(C(=O)N2)[C@H](C(=O)N2CCCCCCC2)[C@H]2C(=O)O[C@H](c3ccccc3)[C@H](c3ccccc3)N2[C@@H]1c1ccc(OCCO)cc1)C(=O)OC` here?
**A.** Its z-score is 0.0259.

**Q.** For `O=C1NC(=O)C2C1C=CC(C(O)C1CCCCC1)N2Nc1ccccn1` (stereo not drawn), which z-score is on record?
**A.** The z-score was -0.484.

**Q.** Which z-score does the source give for `CN1C(=O)C2C=CC(C(O)c3ccc(I)cc3)N(N(c3ccccc3)c3ccccc3)C2C1=O` (stereo not drawn) here?
**A.** The z-score was -0.0518.

**Q.** Which z-score does the source give for `COC(=O)[C@]1(Cc2ccccc2N=[N+]=[N-])N=C(c2ccc(OCCCO)cc2)O[C@@H]1c1ccccc1CN=[N+]=[N-]` here?
**A.** The z-score was -5.59.

**Q.** With `COC(=O)[C@@]1(Cc2ccc(F)cc2)[C@H]2c3cc(C(=O)N(C)C)n(Cc4ccc(C(F)(F)F)nc4)c3C[C@H]2CN1C(=O)c1ccccc1` as the compound, how does the z-score read?
**A.** Its z-score is 0.158.

**Q.** Which z-score does the source give for `C=C(CCCC)/C(=C/C[C@@H](OC(C)=O)c1ccc(OCCO)cc1)c1cc(C(=O)OC)ccc1OC` here?
**A.** Its z-score is 0.447.

**Q.** Which z-score does the source give for `COc1ccc([Si](C)(C)[C@@H]2[C@@H](CC(=O)N3Cc4ccccc4C[C@H]3CO)O[C@]3(C(=O)N(Cc4ccc(I)cc4)c4ccccc43)[C@H]2C)cc1` here?
**A.** Its z-score is -0.435.

**Q.** With `C=CCNC(=O)[C@@H]1[C@H]2C(=O)O[C@H](c3ccccc3)[C@H](c3ccccc3)N2[C@H](c2ccc(O)cc2)[C@@]12C(=O)Nc1ccc(C#CC3=CCCCC3)cc12` as the compound, how does the z-score read?
**A.** Its z-score is -3.89.

**Q.** With `COCCOC(=O)N1C(=O)[C@@]2(c3cc(C#CCCO)ccc31)[C@H](C(=O)N1CCN(c3ncccn3)CC1)[C@H]1C(=O)O[C@H](c3ccccc3)[C@H](c3ccccc3)N1[C@@H]2c1ccc(OCCO)cc1` as the compound, how does the z-score read?
**A.** The z-score was -0.442.

**Q.** With `O=C1N(Cc2ccccc2)Cc2ccccc2C[C@@]12COC(c1ccc(OCCCO)cc1)=N2` as the compound, how does the z-score read?
**A.** The z-score was 0.325.

**Q.** Which z-score does the source give for `[N-]=[N+]=NCc1ccccc1[C@H]1OC(c2ccc(OCCCO)cc2)=N[C@@]1(Cc1ccccc1N=[N+]=[N-])C(=O)N1CCOCC1` here?
**A.** The z-score was -0.659.

**Q.** With `CO[C@H]1O[C@H](CO)[C@@H](OC(=O)Nc2cccc(F)c2)[C@H](OC(=O)Nc2ccc3c(c2)OCO3)[C@@H]1OC(=O)Nc1ccc2c(c1)OCO2` as the compound, how does the z-score read?
**A.** Its z-score is -1.07.

**Q.** Which z-score does the source give for `[N-]=[N+]=Nc1ccccc1C[C@@]1(C(=O)NCc2ccccc2)N=C(c2ccc(OCCCO)cc2)O[C@@H]1c1ccccc1` here?
**A.** Its z-score is -1.78.

**Q.** With `C=C[C@H](C)[C@@H](OC(=O)Nc1ccc(SC)cc1)c1ccc(OCCO)cc1` as the compound, how does the z-score read?
**A.** The z-score was -0.232.

**Q.** Which z-score does the source give for `COc1ccc(C#Cc2ccc3c(c2)[C@]2(C(=O)N3)[C@H](c3ccccc3OCCO)N3[C@H](c4ccccc4)[C@H](c4ccccc4)OC(=O)[C@H]3[C@@H]2C(=O)NC[C@H](O)c2ccccc2)cc1` here?
**A.** The z-score was -1.88.
